# PubChem BioAssay
# Values without a mark were called inactive. The rule behind the calls is not given here.
# Target: Pantothenate synthetase (Mycobacterium tuberculosis (strain ATCC 25618 / H37Rv)) (UniProt P9WIL5)
# Experiment: Recombinant Mtb pantothenate synthetase (PanC) inhibitors, coupled enzyme, confirmatory (AID 375);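 note: 0% = full reaction with vehicle and 100% = no enzyme background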
# Conditions: coupled enzyme assay; at 10 µM, stronger effect = higher value
# Chain of Pantothenate synthetase (Mycobacterium tuberculosis (strain ATCC 25618 / H37Rv)) (P9WIL5 whole entry, looked up): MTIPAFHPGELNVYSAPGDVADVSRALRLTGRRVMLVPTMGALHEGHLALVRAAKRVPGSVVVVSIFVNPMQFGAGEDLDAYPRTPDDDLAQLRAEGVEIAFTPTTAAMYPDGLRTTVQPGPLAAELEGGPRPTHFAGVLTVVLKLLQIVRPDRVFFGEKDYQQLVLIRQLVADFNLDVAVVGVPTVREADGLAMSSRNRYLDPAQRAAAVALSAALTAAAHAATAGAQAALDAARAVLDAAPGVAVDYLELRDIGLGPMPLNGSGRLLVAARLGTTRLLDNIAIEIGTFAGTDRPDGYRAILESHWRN
row,Compound,inhibition
1,Cc1nnc(SCc2cccc(Oc3ccccc3)c2)n1N,0%
2,CCOC(=O)C1=C(CC)Nc2ccccc2N=C1NC(=O)Cn1cnc2ccccc2c1=O,0%
3,COC(=O)c1c(NC(=O)CSc2nnnn2C)sc(C)c1C,0%
4,O=C(Cn1ccc2ccccc2c1=O)NCCC(=O)NC1CCN(Cc2ccccc2)CC1,0%
5,CCOc1ccc(N(CC(=O)NCc2cccc(OC)c2)S(=O)(=O)c2c(C)noc2C)cc1,6%
6,COC(=O)c1ccccc1NC(=O)Nc1cccs1,7%
7,CC(C)Oc1cc2oc(=O)c3c(c2cc1Cl)CCC3,0%
8,CC(C)(C)C(=O)CCN1C(=O)C2(OCCO2)c2ccccc21,0%
9,CSc1nc2ccccc2c(=O)n1N,0%
10,CCOC(=O)c1cnc(-n2cc(C)cn2)nc1Nc1ccccc1OC,0%
11,CCCC(=O)Nc1nnc(CC(=O)OCC)s1,3%
12,C=CCNC(=O)CN(c1cccc(Br)c1)S(C)(=O)=O,0%
13,Cn1cc(CN2CCc3ccccc3C2)c2ccccc21,9%
14,O=C1C2CCCN2C(c2ccccc2)N1c1ccc(Cl)cc1 (stereo not drawn),1%
15,Cc1cc(C(=O)COC(=O)C2COc3ccccc3O2)c(C)n1CC1CCCO1 (stereo not drawn),0%
16,O=C(O)C1C2CCC(O2)C1C(=O)NCCC1=CCCCC1 (stereo not drawn),3%
17,CSc1cccc(NC(=O)CN(C)S(=O)(=O)c2ccccc2)c1,0%
18,Cc1cc(C)c(S(=O)(=O)N(C)CC(N)=O)c(C)c1,0%
